SRC2 inh – human SRC2 (NCOA2) inhibition; 370,000 tested, 0.17% active; HEK293 GAL4-SRC2 luciferase reporter, luminescence; Q15596; inhibition, % at 9 µM;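 active = inhibition above the mean inhibition of all tested compounds plus 3 SD, set per campaign, cut at about 52% in these data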;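 also: 0% = DMSO treated cells and 100% = cells given Gossypol at 36 µM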
COUP-TFII inh – inhibitors of human COUP-TFII (NR2F2) | HEK293T NGFI-A luciferase reporter, luminescence | P24468 | inhibition, % at 8.6 µM | AID 686940 | 370,000 tested, 0.7% active;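 active = inhibition above a per-plate cutoff, mean inhibition of test wells between control levels plus 3 SD, cut at about 38% in these data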;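 also: cells cotransfected with COUP-TFII expression vector driving the NGFI-A reporter; 0% = median of COUP-TF2 test wells and 100% = reporter-only cells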
Target sequence (P24468 whole entry, looked up): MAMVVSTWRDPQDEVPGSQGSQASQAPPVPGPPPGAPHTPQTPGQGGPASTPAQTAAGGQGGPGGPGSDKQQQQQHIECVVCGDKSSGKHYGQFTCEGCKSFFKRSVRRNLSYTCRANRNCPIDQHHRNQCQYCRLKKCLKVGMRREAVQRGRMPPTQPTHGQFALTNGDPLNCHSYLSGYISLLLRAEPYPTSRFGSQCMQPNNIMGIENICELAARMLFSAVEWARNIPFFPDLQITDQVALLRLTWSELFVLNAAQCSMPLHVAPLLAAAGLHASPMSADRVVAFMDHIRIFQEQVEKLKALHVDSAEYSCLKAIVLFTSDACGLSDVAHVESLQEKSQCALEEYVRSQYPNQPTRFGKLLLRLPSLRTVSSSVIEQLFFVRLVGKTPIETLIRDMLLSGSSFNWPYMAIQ
SRC1 inh – inhibits human SRC1 coactivator. 360,000 tested, 0.12% active. AID 588354. inhibition, % at 3.6 µM. Q15788. HEK293 GAL4-SRC1 luciferase reporter, luminescence;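 active = inhibition above the campaign mean plus 3 SD, with each screening campaign given its own cutoff, cut at about 60% in these data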;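 also: 0% = DMSO treated cells and 100% = gossypol at 36 µM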
NCOA3 inh – inhibits human SRC3 coactivator; inhibition, % at 3.6 µM; HEK293 GAL4-SRC3 luciferase reporter, luminescence; Q9Y6Q9; AID 588352; 360,000 tested, 0.17% active;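 active = inhibition above a per-campaign cutoff, the mean of all compounds plus 3 SD, cut at about 60% in these data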;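 also: 0% = DMSO-treated cells and 100% = gossypol-treated cells at 36 µM; higher means less SRC3-driven luciferase light from the GAL4 reporter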
GalR3 antagonist – antagonists of human GalR3; O60755; HEK293 GalR3-CNG cAMP membrane potential fluorescence; galR3 body fused to GalR1 C-terminus; inhibition, % at 3 µM; 360,000 tested, 0.44% active; AID 651719;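 active = inhibition above the screen-wide average plus 3 SD, cut at about 13% in these data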;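 also: forskolin and galanin both at EC90 stimulate the cells; cAMP rise reported by CNG channel membrane potential dye signal; 0% = forskolin plus galanin with DMSO and 100% = forskolin alone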
LRH-1 inv ag – NR5A2 inverse agonism in reporter assay. O00482. AID 602396. 360,000 tested, 0.13% active. inhibition, % at 3.6 µM. HEK293T StAR-luciferase reporter, LRH-1 transfected, 24 h;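 active = inhibition above the mean inhibition of all tested compounds plus 3 SD, cut at about 73% in these data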;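 also: 0% = DMSO wells and 100% = reporter-only cells lacking LRH-1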
VP16 Luc counter – counter-screen for COUP-TFII antagonists: inhibitors of VP16 | shares compounds with COUP-TFII inh | HEK293 Gal4-VP16 luciferase reporter, luminescence | inhibition, % at 8.5 µM | 2,500 tested, 25% active; in the data active = inhibition above about 13%
NR2F2 inh conf – COUP-TFII (NR2F2) inhibition, confirmation assay; shares compounds with COUP-TFII inh; HEK293 NGFI-A luciferase reporter, luminescence; inhibition, % at 8.5 µM; 2,500 tested, 45% active;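 active = mean inhibition over three repeats above a set limit taken from the earlier primary screen, cut at about 38% in these data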;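 also: 100% = cells given the luciferase reporter alone without the COUP-TF2 vector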
* hit, by the source's call; / = not tested or not shown. Hits are enriched below; roughly 1.1% of the tested compounds scored in any of these assays.

SMILES	SRC2 inh	COUP-TFII inh	SRC1 inh	NCOA3 inh	GalR3 antagonist	LRH-1 inv ag	VP16 Luc counter	NR2F2 inh conf
NC(Cc1ccc(Cl)cc1)c1csc(NC(=O)NCC2CCCCC2)n1 (stereo not drawn)	60*	81*	-4	12	-9	-8	2	0
CC(C)(C)OC(=O)N1C(=O)[C@](OC(=O)c2ccccc2)(c2ccc(F)cc2)c2ccccc21	-3	13	/	/	-12	-9	/	/
CNC(=O)c1ccc(NC(=O)C2CCN(c3ncnc4sc(C)c(C)c34)CC2)cc1	20	44*	41	36	1	19	-1	13
CN(Cc1ccccc1)C(=O)c1cccc(NC(=O)Cc2ccc(NC(=O)C3CCN(C(=O)CCc4ccccc4)CC3)cc2)c1	31	70*	15	8	-4	7	5	43*
CCOC(=O)C1=C(C(=O)OCC)C2N(Cc3ccc(C(F)(F)F)cc3)c3ccccc3[C@@]23C[C@@H](C(=O)OC)N(S(=O)(=O)c2cccs2)C3=N1 (stereo partly drawn)	6	7	/	/	-2	/	/	/
CCCCCCN1Cc2ccccc2C1	-28	-14	-11	-11	-6	-21	/	/
Cc1nn(C2CCS(=O)(=O)C2)c(Cl)c1/C=C/C(=O)OCC(=O)c1cc(C)n(-c2ccc(F)cc2)c1C (stereo not drawn)	15	63*	15	16	-7	25	0	37*
C/C(=N/NC(=O)CN(c1ccccc1)S(=O)(=O)c1ccccc1)c1ccccc1O	7	41*	7	5	-1	7	-8	3
COc1ccc(-n2cc(-c3ccc(C)cc3)[n+]3c2SCC3)cc1	19	66*	47	47	1	65	10	64*
O=C(Cn1cnc2ccccc21)Nc1ccc(SC(F)F)cc1	23	70*	-6	20	74*	34	-4	46*
CCCNC(=O)c1csc2c1CCCCC2	3	3	1	-19	3	0	/	/
C#CCOc1ccccc1C(=O)NNc1ccc([N+](=O)[O-])cc1[N+](=O)[O-]	-21	-3	/	/	-7	/	/	/
COc1ccc(CN2CN3Cc4cc(OC)ccc4C3CS2(=O)=O)cc1 (stereo not drawn)	6	0	/	/	/	/	/	/
CC(C)(C)c1ccc(C(=O)Nc2cccc3c(=O)[nH][nH]c(=O)c23)cc1	10	48*	21	22	3	10	-12	54*
CC(=O)Nc1sc2c(c1-c1nc3ccccc3s1)CCCN(C(C)C)C2	/	45*	/	/	/	/	-9	-70
COc1cc2c(c3c1c(=O)c1cccc(F)c1n3C)C=CC(C)(C)O2	8	-10	/	/	-5	/	/	/
COc1ccc(-c2cc(C)no2)cc1S(=O)(=O)N1CCN(c2cccc(C)c2)C(C)C1 (stereo not drawn)	18	52*	0	5	1	13	11	54*
O=C(NC1CCCCC1)c1n[nH]c2c1CCCCC2	57*	50*	25	31	-2	23	-19	37
COc1ccc(CNC(=O)c2cccc3c(-c4ccc(F)c(F)c4)coc23)cc1OC	/	/	18	15	/	19	/	/
Cc1ccc(-c2onc(C)c2C)cc1S(=O)(=O)N1CCOc2ccccc21	28	59*	0	24	-8	-3	-3	16
Cc1c(C(=O)NCc2ccc3c(c2)OCCO3)sc(=O)n1Cc1ccc(S(=O)(=O)N(C)C)cc1	-8	45*	16	18	-2	26	5	14
Cc1cc(N2CCN(C(=O)Oc3ccc(-c4ccccc4)cc3)CC2)c2ccccc2n1	18	62*	/	/	/	/	-1	36
O=C(NCCc1ccccc1)OCc1cn(Cc2ccc(F)cc2F)nn1	13	3	/	/	/	/	/	/
O=C(N[C@@H](Cc1cccnc1)C(=O)N1CCC[C@H]1C(=O)NCCc1ccccc1Cl)c1cccs1	5	-6	/	/	-2	/	/	/
CCOc1ccc(OCCC(=O)NNC(=O)c2nn(C)c(=O)c3ccccc23)cc1	-19	4	-17	6	-4	-4	/	/
SMILES	SRC2 inh	COUP-TFII inh	SRC1 inh	NCOA3 inh	GalR3 antagonist	LRH-1 inv ag	VP16 Luc counter	NR2F2 inh conf
Cc1cccc(OCCC(=O)Nc2ccc(C)c(S(=O)(=O)N3CCCCC3)c2)c1	-34	38*	10	24	-6	1	-7	8
Cc1ccc(-n2nc3c(=O)n(C(C)C(=O)NCCC4=CCCCC4)nc(C)c3c2C)cc1 (stereo not drawn)	38	71*	13	35	3	39	4	62*
Cc1ccc(NC(=O)/C=C/c2ccc(S(=O)(=O)N3CCOCC3)cc2)cc1S(=O)(=O)N(C)C	30	49*	9	8	-7	22	6	44*
COc1ccc(C(=O)N/C(=C/c2ccc(Cl)cc2)C(=O)Nc2ccc(C(=O)O)cc2)cc1	12	1	6	9	-3	20	/	/
CC1=C(C(=O)OCc2ccc3c(c2)OCO3)C(c2ccc(Cl)cc2)NC(=O)N1 (stereo not drawn)	59*	48*	75*	65*	-4	62	29*	37
CCCCCCCCCCCCCCCCn1cc[n+](CC(C)=O)c1	/	/	6	8	/	24	/	/
CCc1ccc(/C=C2/SC(=S)N(CCC(=O)NCCCN3CCOCC3)C2=O)cc1	-27	-1	-51	-6	-1	-6	/	/
COc1ccc(NC(=O)Nc2ccccc2C(=O)N2CCCC2)cc1OC	-9	-13	/	/	/	/	/	/
Cc1cc(N2CCN(CC(C)(C)O)C[C@H]2C)ccc1N1CCN(Cc2ccccc2)[C@@H](C)C1	17	3	/	/	-8	/	/	/
CC(C)C(=O)N1CCN(c2ccc(NC(=O)COc3ccccc3[N+](=O)[O-])cc2)CC1	25	50*	23	49	0	2	-2	28
C=CCn1c(COc2cccc(C)c2C)nnc1SCC(=O)N1CCN(c2ccccc2)CC1	0	44*	1	0	-2	10	11	38*
Cc1cc(N)n(Cc2ccc(Cl)cc2)n1	-4	4	1	13	3	-2	/	/
CCOC(=O)[C@]12CCCCC/C=C\1N(CCc1ccc(Cl)cc1)C(=O)[C@H]2CC(=O)NCC1CCCCC1	-3	-5	/	/	/	/	/	/
CC1=CC2C(C(O)CC3(C)C2CC(C)C32OCOC23COCO3)C2(C)C/C(=C\O)C(=O)C=C12 (stereo not drawn)	-48	52*	-20	-21	-7	-11	21*	42*
COC(=O)[C@]12C[C@H](CC(=O)N3CCN(C(=O)C4CC4)CC3)C(=O)N(Cc3ccco3)C1=C[C@H](C(C)(C)C)O[C@@H]2C	15	8	/	/	/	/	/	/
COc1ccc(S[C@]2(C(=O)N3CCCC3)CC(=O)N(C(=O)C3CC3)[C@@H]2c2ccc(OC)cc2)cc1	1	-4	/	/	/	/	/	/
O=C(COC(=O)c1ccccc1O)NC(c1ccccc1)c1ccccc1	-12	41*	-1	-1	-1	11	-1	-2

Bioassay records as filed in PubChem BioAssay.
